This is an account of results in PubChem BioAssay (EPA / NIEHS).

A short description of experiment [1]: ATG_E_Box_CIS: Attagene CIS-FACTORIAL HepG2 Assay for human Enhancer Box (E-box) (AID 2282936). To be noted: HepG2 E-box cis-reporter transcription, actives raise or lower the signal. The essentials: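 DMSO served as negative control and baseline for bidirectional fitting. Human hepatoma HepG2 cells, transiently transfected with cis-reporter constructs, were dosed 24 h; reporter mRNA read by RT-PCR and capillary electrophoresis.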

Experiment [2] can be described thus: ATG_M_61_CIS: Attagene CIS-FACTORIAL HepG2 Assay for M61 Transcription Factor (Internal Marker) (AID 2282937). To be noted: HepG2 Attagene CIS-FACTORIAL M61 internal marker reporter; actives raise or lower the signal. The essentials:
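Background-control endpoint: HepG2 cells with cis-regulated reporter constructs, 24 h exposure, reporter mRNA detected via fluorescent primer extension and capillary electrophoresis; values from bidirectional fitting with DMSO baseline.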

Experiment [3] in a line: ATG_EGR_CIS: Attagene CIS-FACTORIAL HepG2 Assay for human Early Growth Response 1 (EGR1) (AID 2282938). The conditions noted are these: HepG2 Attagene CIS-FACTORIAL EGR reporter mRNA; actives raise or lower the signal. The essentials:
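Endpoint derived by bidirectional fitting versus DMSO vehicle. Method: cis-promoter reporter units transfected into HepG2, 24 h dosing, RNA isolation, RT-PCR with 6-FAM primer extension and HpaI digestion, then capillary electrophoresis fluorescence detection.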

Experiment [4] is described as follows: ATG_M_19_CIS: Attagene CIS-FACTORIAL HepG2 Assay for M19 Transcription Factor (Internal Marker) (AID 2282939). To be noted: HepG2 Attagene CIS-FACTORIAL M19 internal marker reporter; actives raise or lower the signal. In outline: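 HepG2 cells transiently transfected with cis-regulated multiplexed reporter units, dosed 24 h. Reporter mRNA quantified by RT-PCR and capillary electrophoresis; internal background marker fitted bidirectionally versus DMSO.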

A short description of experiment [5]: ATG_ERE_CIS: Attagene CIS-FACTORIAL HepG2 Assay for Estrogen Response Element (ERE) (AID 2282940). To be noted: HepG2 ERE cis-reporter, Attagene RNA transcript; actives raise or lower the signal. In outline:
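HepG2 cells transiently transfected with multiplexed cis-element reporter units, measuring endogenous transcription factor activity; ERE reporter mRNA quantified after 24 h exposure by RT-PCR, fluorescent labelling, HpaI digestion and capillary electrophoresis. Bidirectional change versus DMSO.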

A short description of experiment [6]: ATG_Ets_CIS: Attagene CIS-FACTORIAL HepG2 Assay for human Erythroblast Transformation Specific (ETS) (AID 2282941). The conditions noted are these: HepG2 ETS cis-reporter transcription, actives raise or lower the signal. In outline: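 After transient cis-reporter transfection, HepG2 cells receive test chemical for 24 h. Reporter mRNA levels, measured by RT-PCR and capillary electrophoresis fluorescence, are analysed bidirectionally relative to the DMSO baseline.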

The target in experiment [7] is Hepatocyte nuclear factor 3-beta (Homo sapiens) (UniProt Q9Y261). Kind of experiment: ATG_FoxA2_CIS: Attagene CIS-FACTORIAL HepG2 Assay for human Forkhead box A2 (FOXA2) (AID 2282942). The conditions noted are these: HepG2 cis-reporter transcription factor activity, 24 h; actives raise or lower the signal. The essentials:
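Measured: reporter mRNA induction or loss in HepG2 transiently carrying multiple cis-regulated reporter units, 24 h after dosing. Quantified by RT-PCR plus capillary electrophoresis, normalised to DMSO.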

Experiment [8] in a line: ATG_FoxO_CIS: Attagene CIS-FACTORIAL HepG2 Assay for human Forkhead box O (FoxO) (AID 2282943). To be noted: HepG2 Attagene cis-reporter, FoxO element, mRNA; actives raise or lower the signal. The essentials:
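Endogenous transcription factor activity read from multiplexed cis-promoter reporter transcripts in transiently transfected HepG2, 24 h after dosing. Reporter RNA measured via RT-PCR plus capillary electrophoresis of FAM-labeled products; gain or loss relative to DMSO.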

Experiment [9] can be described thus: ATG_GATA_CIS: Attagene CIS-FACTORIAL HepG2 Assay for human GATA Binding Protein (AID 2282944). To be noted: HepG2 GATA cis-element reporter, Attagene multiplex mRNA; actives raise or lower the signal. In outline:
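HepG2 cells transiently transfected with multiplexed cis-element reporter units measure endogenous GATA activity; after 24 h compound exposure, reporter mRNA quantified by RT-PCR and capillary electrophoresis. Changes fitted in both directions vs DMSO.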

Experiment [10] in a line: ATG_GLI_CIS: Attagene CIS-FACTORIAL HepG2 Assay for human Zinc Finger Protein GLI1 (AID 2282945). The conditions noted are these: HepG2, Attagene cis-factorial reporter mRNA, GLI element; actives raise or lower the signal. In outline:
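Bidirectional curve fits relative to DMSO, using reporter mRNA levels from RT-PCR plus capillary electrophoresis. Cells were HepG2 transiently carrying cis-regulated reporter constructs, harvested 24 h after dosing.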

Experiment [11] can be described thus: ATG_GRE_CIS: Attagene CIS-FACTORIAL HepG2 Assay for human Glucocorticoid Response Elements (GRE) (AID 2282947). The conditions noted are these: HepG2 GRE cis-reporter, Attagene multiplex mRNA; actives raise or lower the signal. The essentials:
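Assay uses human hepatoma HepG2 cells transfected with cis-promoter reporter units, exposed 24 h. mRNA from reporters detected by RT-PCR plus capillary electrophoresis; DMSO serves as negative control and baseline.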

The nature of experiment [12]: ATG_ISRE_CIS: Attagene CIS-FACTORIAL HepG2 Assay for human Interferon Regulatory Factor 1 (IRF1) binding to an Interferon-Stimulated Response Element (ISRE) (AID 2282948). To be noted: HepG2 ISRE cis-reporter (Attagene), mRNA transcription readout; actives raise or lower the signal. The essentials: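 Quantitation relies on labelled RT-PCR fragments separated by capillary electrophoresis. Human HepG2 cells bearing cis-promoter reporter constructs were treated 24 h; DMSO served as baseline for bidirectional fitting.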

A short description of experiment [13]: ATG_M_32_CIS: Attagene CIS-FACTORIAL HepG2 Assay for M32 Transcription Factor (Internal Marker) (AID 2282949).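 Further: background control marker of the multiplexed CIS panel rather than a real target.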 To be noted: HepG2 Attagene cis-factorial M32 reporter, mRNA; actives raise or lower the signal. In outline: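 Following 24 h chemical exposure of HepG2 cells transiently expressing cis-promoter reporter constructs, reporter transcript levels were determined by RT-PCR with fluorescent labelling and capillary electrophoresis, then fitted bidirectionally against DMSO.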

Experiment [14] in a line: ATG_M_06_CIS: Attagene CIS-FACTORIAL HepG2 Assay for M06 Transcription Factor (Internal Marker) (AID 2282950). The conditions noted are these: HepG2 Attagene CIS-FACTORIAL M06 internal marker reporter; actives raise or lower the signal. The essentials:
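Internal background marker within multiplexed cis-reporter HepG2 system. Cells transiently transfected, dosed 24 h; reporter mRNA measured by RT-PCR, HpaI digestion and capillary electrophoresis. Bidirectional fit relative to DMSO.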

For experiment [15], the target named is Hypoxia-inducible factor 1-alpha (Homo sapiens) (UniProt Q16665). Put plainly: ATG_HIF1a_CIS: Attagene CIS-FACTORIAL HepG2 Assay for human Hypoxia Inducible Factor 1 (HIF1A) (AID 2282951). To be noted: HepG2 Attagene cis-factorial HIF1a reporter transcription; actives raise or lower the signal. In outline:
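Dosed 24 h, transfected HepG2 cells yielded total RNA whose reporter transcripts were RT-PCR-amplified and sized by capillary electrophoresis using fluorescent labelling; DMSO defined baseline, with gain and loss of signal both fitted.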

For experiment [16], the target named is Hepatocyte nuclear factor 6 (Homo sapiens) (UniProt Q9UBC0). Kind of experiment: ATG_HNF6_CIS: Attagene CIS-FACTORIAL HepG2 Assay for human Hepatocyte Nuclear Factor 6 (HNF6) (AID 2282952). The conditions noted are these: HepG2 Attagene cis-factorial HNF6 reporter transcription; actives raise or lower the signal. The essentials:
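Transiently transfected HepG2 cells expressing cis-regulated reporter transcription units were exposed to chemical for 24 h in a 24-well format. Reporter transcript abundance was determined by fluorescence capillary electrophoresis.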

For experiment [17], the target named is Heat shock factor protein 1 (Homo sapiens) (UniProt Q00613). Put plainly: ATG_HSE_CIS: Attagene CIS-FACTORIAL HepG2 Assay for human Heat Shock Transcription Factor 1 (HSE) (AID 2282953). The conditions noted are these: HepG2 HSE cis-reporter, Attagene RNA transcription; actives raise or lower the signal. In outline:
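HepG2 cells transfected with cis-promoter reporter units sensing endogenous transcription factor activity; reporter mRNA quantified 24 h post-dose by RT-PCR and capillary electrophoresis of 6-FAM-labelled products. Bidirectional fitting against DMSO.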

Experiment [18] is described as follows: ATG_MRE_CIS: Attagene CIS-FACTORIAL HepG2 Assay for human Metal Responsive Element (MRE) (AID 2282954). To be noted: HepG2 MRE cis-reporter transcription, Attagene multiplex; actives raise or lower the signal. In outline: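 After a 24 h chemical exposure, transiently transfected HepG2 cells yield RNA whose reporter sequences are amplified, FAM-labelled and sized by capillary electrophoresis. Curves are fitted bidirectionally relative to DMSO.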

Experiment [19] addresses Bile acid receptor (Homo sapiens) (UniProt Q96RI1). Put plainly: ATG_IR1_CIS: Attagene CIS-FACTORIAL HepG2 Assay for human Nuclear Receptor Subfamily 1 Group H Member 4 (NR1H4), IR1 submotif (AID 2282946). The conditions noted are these: IR1 reporter transcription, actives raise or lower the signal. The essentials:
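Cells (human HepG2) carry transiently transfected cis-promoter reporter transcription units. Compounds are incubated 24 h, total RNA is reverse-transcribed and amplified, and labelled fragments are resolved by capillary electrophoresis. Curves use DMSO as baseline.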

A short description of experiment [20]: ATG_PBREM_CIS: Attagene CIS-FACTORIAL HepG2 Assay for human Phenobarbital-responsive Enhancer Module (PBREM) (AID 2282955). To be noted: HepG2 PBREM cis-reporter, Attagene multiplexed transcription; actives raise or lower the signal. The essentials:
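Transfected liver-derived HepG2 cells exposed 24 h; PBREM reporter transcript quantified via RT-PCR and capillary electrophoresis, with activity in either direction referenced to DMSO.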

Structures are written as SMILES. Calls of active or inactive are those of the source. How the source made its calls: active means hit-call score of the fitted dose curve at least 0.9, where 1 is the maximum; inactive means score below 0.9.

Chain of Hepatocyte nuclear factor 6 (Homo sapiens) (Q9UBC0 whole entry, looked up): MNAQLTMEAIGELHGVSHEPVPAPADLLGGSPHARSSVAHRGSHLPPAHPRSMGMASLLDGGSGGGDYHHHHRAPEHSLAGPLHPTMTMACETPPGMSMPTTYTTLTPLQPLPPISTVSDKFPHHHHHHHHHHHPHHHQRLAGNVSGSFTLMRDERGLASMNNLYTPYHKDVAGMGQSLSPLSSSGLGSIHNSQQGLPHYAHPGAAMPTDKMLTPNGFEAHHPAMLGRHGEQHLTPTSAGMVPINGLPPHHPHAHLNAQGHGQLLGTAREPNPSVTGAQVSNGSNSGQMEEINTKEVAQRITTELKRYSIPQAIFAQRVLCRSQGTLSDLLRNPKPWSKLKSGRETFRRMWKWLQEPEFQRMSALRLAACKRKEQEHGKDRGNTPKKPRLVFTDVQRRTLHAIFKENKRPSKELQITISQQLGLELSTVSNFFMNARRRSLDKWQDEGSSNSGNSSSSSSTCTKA
Chain of Heat shock factor protein 1 (Homo sapiens) (Q00613 whole entry, looked up): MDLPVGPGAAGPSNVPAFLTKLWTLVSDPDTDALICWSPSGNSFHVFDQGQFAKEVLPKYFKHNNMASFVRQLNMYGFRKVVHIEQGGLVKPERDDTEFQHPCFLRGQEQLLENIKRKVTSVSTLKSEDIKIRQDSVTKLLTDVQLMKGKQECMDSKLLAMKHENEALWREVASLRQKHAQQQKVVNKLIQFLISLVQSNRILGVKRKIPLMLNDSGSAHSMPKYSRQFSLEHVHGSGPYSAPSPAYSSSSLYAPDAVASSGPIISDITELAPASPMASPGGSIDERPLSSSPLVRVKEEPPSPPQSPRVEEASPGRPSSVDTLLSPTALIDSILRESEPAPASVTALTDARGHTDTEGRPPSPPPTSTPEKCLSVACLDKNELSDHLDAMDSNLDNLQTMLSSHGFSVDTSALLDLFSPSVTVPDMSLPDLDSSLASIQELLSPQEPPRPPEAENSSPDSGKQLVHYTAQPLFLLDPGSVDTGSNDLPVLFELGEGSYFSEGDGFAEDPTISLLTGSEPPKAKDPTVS
Chain of Hepatocyte nuclear factor 3-beta (Homo sapiens) (Q9Y261 whole entry, looked up): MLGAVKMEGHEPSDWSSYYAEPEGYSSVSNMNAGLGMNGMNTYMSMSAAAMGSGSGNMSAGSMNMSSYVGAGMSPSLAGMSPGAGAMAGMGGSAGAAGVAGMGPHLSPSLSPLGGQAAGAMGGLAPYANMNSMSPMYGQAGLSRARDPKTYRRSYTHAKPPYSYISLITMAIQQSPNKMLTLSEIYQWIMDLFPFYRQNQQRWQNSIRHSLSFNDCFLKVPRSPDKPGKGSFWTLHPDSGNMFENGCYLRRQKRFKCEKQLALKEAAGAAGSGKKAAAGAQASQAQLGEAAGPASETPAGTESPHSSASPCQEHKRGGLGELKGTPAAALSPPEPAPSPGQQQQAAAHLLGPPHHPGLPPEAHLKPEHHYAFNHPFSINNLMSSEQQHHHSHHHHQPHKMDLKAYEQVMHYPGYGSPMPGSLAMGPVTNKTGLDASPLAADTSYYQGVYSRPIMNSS
Chain of Hypoxia-inducible factor 1-alpha (Homo sapiens) (Q16665 whole entry, looked up): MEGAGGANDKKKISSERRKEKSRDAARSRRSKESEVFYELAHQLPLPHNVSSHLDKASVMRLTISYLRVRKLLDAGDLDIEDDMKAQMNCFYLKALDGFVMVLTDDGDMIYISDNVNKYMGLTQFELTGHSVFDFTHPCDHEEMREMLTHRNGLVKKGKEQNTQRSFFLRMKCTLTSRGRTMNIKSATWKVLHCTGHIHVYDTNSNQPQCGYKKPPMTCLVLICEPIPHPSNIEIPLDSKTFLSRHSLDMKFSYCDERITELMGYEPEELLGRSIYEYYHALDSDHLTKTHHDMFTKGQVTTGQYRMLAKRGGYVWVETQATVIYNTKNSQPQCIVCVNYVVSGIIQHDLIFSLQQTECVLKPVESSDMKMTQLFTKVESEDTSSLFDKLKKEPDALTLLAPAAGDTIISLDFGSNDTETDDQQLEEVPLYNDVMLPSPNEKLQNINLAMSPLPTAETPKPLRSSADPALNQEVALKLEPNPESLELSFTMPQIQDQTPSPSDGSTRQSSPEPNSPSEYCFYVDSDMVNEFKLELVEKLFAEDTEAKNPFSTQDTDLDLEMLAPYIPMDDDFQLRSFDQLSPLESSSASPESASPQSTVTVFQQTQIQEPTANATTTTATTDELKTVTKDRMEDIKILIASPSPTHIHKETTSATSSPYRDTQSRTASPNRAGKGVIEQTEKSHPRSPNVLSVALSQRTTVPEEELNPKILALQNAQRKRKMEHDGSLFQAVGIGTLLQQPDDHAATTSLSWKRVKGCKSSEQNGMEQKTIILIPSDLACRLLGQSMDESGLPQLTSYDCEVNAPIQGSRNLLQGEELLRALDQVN
Chain of Bile acid receptor (Homo sapiens) (Q96RI1 whole entry, looked up, the tested form may be a part): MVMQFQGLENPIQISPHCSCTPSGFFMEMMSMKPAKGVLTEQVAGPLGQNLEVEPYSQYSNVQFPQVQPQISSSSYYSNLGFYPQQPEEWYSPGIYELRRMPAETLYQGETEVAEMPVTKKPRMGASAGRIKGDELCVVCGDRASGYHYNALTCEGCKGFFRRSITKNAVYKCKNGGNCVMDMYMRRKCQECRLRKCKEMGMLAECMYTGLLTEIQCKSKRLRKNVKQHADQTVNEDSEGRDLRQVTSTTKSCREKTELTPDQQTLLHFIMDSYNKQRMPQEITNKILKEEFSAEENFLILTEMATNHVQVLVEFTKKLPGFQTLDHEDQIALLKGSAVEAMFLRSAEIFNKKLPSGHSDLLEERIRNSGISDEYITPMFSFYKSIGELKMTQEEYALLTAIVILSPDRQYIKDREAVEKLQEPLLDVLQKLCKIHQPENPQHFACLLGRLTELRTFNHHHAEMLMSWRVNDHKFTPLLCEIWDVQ

In general, AC50 refers to the concentration giving half of the maximal activity seen. For the molecule `Cc1ccc([N+](=O)[O-])cc1S(=O)(=O)O`, the result in [1], in experiment [2], in [3], in experiment [4], in experiment [5] and in experiment [6] was inactive. Moreover, the call in experiment [7], in [9], in experiment [10], in experiment [11], in experiment [12] and in [13] was inactive. Further, the molecule was called inactive in experiment [14], in experiment [15], in experiment [16], in experiment [17] and in [18]. Also, in experiment [8], the AC50 is 153 µM (active).
For `CC(C)(C)c1ccc(OC(=O)c2ccccc2O)cc1`, the outcome in [1], in [2], in experiment [3], in experiment [4], in [6] and in experiment [7] was inactive. The molecule was called inactive in experiment [8], in experiment [9], in experiment [10], in experiment [19], in experiment [11] and in [13]. Further, the result in experiment [14], in experiment [15], in experiment [16], in experiment [17], in [18] and in [20] was inactive. The AC50 in [5] was 7.32 µM (active).
`C[Si](C)(C)O[Si](O)(O)O`: the outcome in experiment [1], in [2], in experiment [3], in experiment [4], in experiment [5] and in experiment [6] was inactive. For the same molecule, the molecule was classed as inactive in [7], in experiment [8], in experiment [9], in [10], in experiment [11] and in experiment [12]. Moreover, the molecule was classed as inactive in experiment [13], in [14], in experiment [15], in experiment [16], in experiment [17] and in experiment [18].
As for `c1ccc(CCCc2ccncc2)cc1`, the result in [1], in experiment [2], in experiment [3], in [4], in [5] and in experiment [7] was inactive. Further, the result in experiment [8], in [9], in experiment [10], in [11], in [12] and in experiment [13] was inactive. Moreover, the molecule was classed as inactive in [14], in experiment [15], in experiment [16] and in experiment [18]. For the same molecule, the values for the AC50 in [6] and in experiment [17] were 155 µM (active) and 144 µM (active), respectively.
